In all, about 81,000 sequences were measured (“one-hybrid fitness for binding NBS DNA”: median about -0.1, highest 2% from about 0.36 on). The sample as a whole holds a higher share of the highest values than the screen did.
B1: Caulobacter ParB omega fusion; a variant is named by its letters at X, in order, B8GW30 (parent)
chain: MESVVVGEPGMSEGRRGLGRGLSALLGEVDAAPAQAPGEQLGGSREAPIEILQRNPDQPRRTFREEDLEDLSNSIREKGVLQPILVRPSPDTAGEYQIVAGERAWRAAQRAGLKTVPIMVRELDDLAVLEIGIIENVQRADLNVLEEALSYKVLMEKFERTQENIAQTIGKSXSHVANXMRLLXLPDEVQSYLVSGELTAXHARAIAAAADPVALAKQIIEGGLSVRETEALARKAPNLSAGKSKGGRPPRVKDTDTQALESDLSSVLGLDVSIDHRGSTGTLTITYATLEQLDDLCNRLTRGI

Variants of: B1
Assay: one-hybrid fitness for binding NBS DNA (the Noc-binding site; scaled: cognate 1, non-cognate 0); higher = stronger binding
Details: with NBS DNA site
In short: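 Values were rescaled so that cognate is 1 and non-cognate is 0. Each is a fitness, the log change in a variant's read ratio to wild type from Illumina reads of plasmids before and after selection, with three replicate libraries pooled and variants under 10 reads dropped. Selection of the Caulobacter ParB libraries, four specificity codons randomised, used E. coli USO with a HIS3 reporter, site 19 bp from the promoter, on M9-minus-histidine with 0.1 mM IPTG and 5 mM 3-AT for 48 hours at 37°C.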

Row | Variant | one-hybrid fitness for binding NBS DNA
1 | KESF | ≤ 0.2
2 | IFWR | ≤ 0.2
3 | KAHR | ≤ 0.2
4 | AQIS | ≤ 0.2
5 | RGNV | ≤ 0.2
6 | HSPH | ≤ 0.2
7 | WDHG | ≤ 0.2
8 | KMKY | ≤ 0.2
9 | QYNQ | ≤ 0.2
10 | QYCQ | ≤ 0.2
11 | QYRQ | 0.435
12 | QYKQ | 0.394
13 | QYVQ | 0.313
14 | QYSQ | ≤ 0.2
15 | RSEI | ≤ 0.2
16 | SPTR | ≤ 0.2
17 | RTYY | ≤ 0.2
18 | RTVS | 0.39
19 | RTKY | 0.418
20 | RTDY | ≤ 0.2
21 | RTVP | ≤ 0.2
22 | RTRY | 0.38
23 | RTVY | ≤ 0.2
24 | RPKY | ≤ 0.2
25 | RTVH | ≤ 0.2
26 | RTVN | ≤ 0.2

Row | Variant | one-hybrid fitness for binding NBS DNA
27 | RTKD | ≤ 0.2
28 | RTKH | 0.651
29 | QFSY | ≤ 0.2
30 | LCCW | ≤ 0.2
31 | SFAL | ≤ 0.2
32 | PWTQ | ≤ 0.2
33 | SYNN | ≤ 0.2
34 | PQEL | ≤ 0.2
35 | MDPA | ≤ 0.2
36 | QCMN | ≤ 0.2
37 | FPNL | ≤ 0.2
38 | PFHL | ≤ 0.2
39 | LLMP | ≤ 0.2
40 | FGTY | ≤ 0.2
41 | RTKP | ≤ 0.2
42 | RTKN | 0.3
43 | RTKS | 0.622
44 | ANHS | ≤ 0.2
45 | KTVT | ≤ 0.2
46 | KTDT | ≤ 0.2
47 | KTKT | 0.396
48 | KTFT | ≤ 0.2
49 | KTRT | 0.44
50 | KTYT | ≤ 0.2
51 | HMYT | ≤ 0.2
52 | SGID | ≤ 0.2

Row | Variant | one-hybrid fitness for binding NBS DNA
53 | QDWR | ≤ 0.2
54 | DLYM | ≤ 0.2
55 | MQVF | ≤ 0.2
56 | PLIS | ≤ 0.2
57 | QGKY | ≤ 0.2
58 | QCKY | 0.59
59 | QCVY | ≤ 0.2
60 | QIKY | 0.364
61 | QSVY | ≤ 0.2
62 | QIKD | ≤ 0.2
63 | QHKY | 0.529
64 | QHQY | ≤ 0.2
65 | QHVY | ≤ 0.2
66 | QPKY | ≤ 0.2
67 | QIKP | ≤ 0.2
68 | QSKY | 0.517
69 | GTNT | ≤ 0.2
70 | RTRV | 0.288
71 | PYEG | ≤ 0.2
72 | AMAG | ≤ 0.2
73 | PRCC | ≤ 0.2
74 | MKRL | ≤ 0.2
75 | GLHC | ≤ 0.2
76 | WTLT | ≤ 0.2
77 | YTVE | ≤ 0.2
78 | QAKY | 0.531

Row | Variant | one-hybrid fitness for binding NBS DNA
79 | QTIY | ≤ 0.2
80 | QKNY | 0.26
81 | QKKY | 0.498
82 | QMPY | ≤ 0.2
83 | QTVY | ≤ 0.2
84 | QANY | ≤ 0.2
85 | QMVY | ≤ 0.2
86 | QAVY | ≤ 0.2
87 | QTKY | 0.658
88 | QKVY | ≤ 0.2
89 | QMKY | 0.516
90 | VVSE | ≤ 0.2
91 | LAWC | ≤ 0.2
92 | RNCT | ≤ 0.2
93 | SKAC | ≤ 0.2
94 | MVPR | ≤ 0.2
95 | EELK | ≤ 0.2
96 | TSEY | ≤ 0.2
97 | HMMA | ≤ 0.2
98 | CPSC | ≤ 0.2
99 | TSCN | ≤ 0.2
100 | GRQR | ≤ 0.2
101 | QLKY | 0.46
102 | QLVY | ≤ 0.2
103 | QLHY | ≤ 0.2
104 | KCDL | ≤ 0.2

Row | Variant | one-hybrid fitness for binding NBS DNA
105 | SRHH | ≤ 0.2
106 | QQIA | ≤ 0.2
107 | QQPA | ≤ 0.2
108 | QQHA | 0.384
109 | QQDA | 0.25
110 | QQNA | 0.421
111 | QQLA | 0.294
112 | QQKA | 0.628
113 | QQAA | 0.347
114 | QQSA | 0.37
115 | QQVA | 0.271
116 | QQQA | 0.357
117 | PRNE | ≤ 0.2
118 | MSCY | ≤ 0.2
119 | IKIS | ≤ 0.2
120 | QDWF | ≤ 0.2
121 | TRTG | ≤ 0.2
122 | QQRA | 0.606
123 | QQFA | 0.201
124 | QQYA | 0.303
125 | QQCA | 0.291
126 | QQGA | 0.388
127 | QQWA | 0.212
128 | RKKR | 0.768
129 | RKKM | 0.269
130 | RKVR | 0.478

Row | Variant | one-hybrid fitness for binding NBS DNA
131 | RPVR | 0.204
132 | RKKF | ≤ 0.2
133 | RCVR | 0.349
134 | TEPD | ≤ 0.2
135 | QDCL | ≤ 0.2
136 | HRKR | 0.395
137 | YRVR | ≤ 0.2
138 | PRVR | ≤ 0.2
139 | TRKP | ≤ 0.2
140 | PCKR | 0.205
141 | HRYR | ≤ 0.2
142 | TRKS | 0.437
143 | YRKR | 0.377
144 | YCKR | ≤ 0.2
145 | PRKR | 0.4
146 | HRVR | ≤ 0.2
147 | TRVS | ≤ 0.2
148 | GNLD | ≤ 0.2
149 | ICLR | ≤ 0.2
150 | DVLD | ≤ 0.2
151 | AEAG | ≤ 0.2
152 | IGGG | ≤ 0.2
153 | AHLT | ≤ 0.2

Reference: a collection of fitness landscapes (doi:10.1016/j.celrep.2020.107928)
